Vaccinia Venus = qHTS for Stage-Specific Inhibitors of Vaccinia Orthopoxvirus: Venus Reporter Primary qHTS | AID 720580, 2013 | Vaccinia virus Venus reporter expression, fluorescence | 330,000 compounds, 0.46% hits | Potency, µM (series often up to 36.5 µM), actives largely listed as inhibitors; calls by dose curve; tested in A549 cells; note: nearly all actives have a fitted effect of over 30% in size
HCV inhibitor = qHTS Assay for Inhibitors of Hepatitis C Virus (HCV). Potency, µM (top dose mostly 41.8 µM), usual class: inhibitors. AID 651820, 2012. 340,000 compounds, 3.4% hits. Huh7.5.1 HCVcc-Cre infection, luciferase reporter, 44 h
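Antiviral activity was scored by luciferase reporter output from cells infected with HCVcc-Cre (~0.5 moi) in presence of compound, 44 h infection period, cells seeded 1,000/well 4 h prior.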
Pf growth 48h = Primary qHTS for delayed death inhibitors of the malarial parasite plastid, 48 hour incubation; AID 504832, 2011; P. falciparum luciferase growth in erythrocytes, 48 h; Potency, µM (top dose mostly 28.7 µM), hits mostly inhibitors; 310,000 compounds, 5.9% hits
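Compounds are pin-transferred into medium, infected erythrocytes (2% hematocrit, 0.1% parasitemia final) are added, and plates sit one parasite generation at 37 C in 5% CO2. Detection reagent is then added and luminescence measured.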
Pf growth 96h = Primary qHTS for delayed death inhibitors of the malarial parasite plastid, 96 hour incubation; P. falciparum luciferase reporter growth, 96 h; Potency, µM (highest dose often 28.7 µM), hits mostly inhibitors; 320,000 compounds, 6.9% hits; AID 504834, 2011
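Two parasite generations (96 h, 37 C, 5% CO2) of compound exposure in infected erythrocytes (0.05% parasitemia, 2% hematocrit). Luciferase-reporter P. falciparum; decreased luminescence indicates inhibited growth, aimed at apicoplast-acting delayed death.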
NS1 inh = qHTS Assay for Inhibitors of Influenza NS1 Protein Function; AID 2326, 2010; Potency, µM (titrated, usually from 46.1 µM); 270,000 compounds, 0.4% hits; calls by dose curve; note: actives are rising curves; nearly all actives have a fitted effect of over 50% in size
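Growth recovery, yeast-based: influenza A NS1 expressed in S. cerevisiae causes slow growth, and suppressors are detected by OD600. The parent strain without NS1 is used as positive control.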
VACV mCherry inh = qHTS for Stage-Specific Inhibitors of Vaccinia Orthopoxvirus: mCherry Reporter Primary qHTS | Vaccinia virus mCherry reporter infection, fluorescence | Potency, µM (titrated, usually from 36.5 µM), actives largely listed as inhibitors | 310,000 compounds, 0.63% hits; calls by dose curve; tested in A549 cells; note: nearly all actives have a fitted effect of over 35% in size
Hits are given with their value; n = inactive; u = inconclusive; x = not tested or not shown; ! = not active in a repeat; [ ] = dose if it differs, or a comment. A selection: hits, their analogues and other compounds. The true share with any hit is near 11%. Unless noted, calls come from the whole dose curve; as a rule, active = well fitted inhibition curve with a large enough effect; inconclusive = small, poorly fitted or top-dose-only effect, or another doubt; inactive = no such curve, though single readings can be large or run the other way.

SMILES	Vaccinia Venus	HCV inhibitor	Pf growth 48h	Pf growth 96h	NS1 inh	VACV mCherry inh
COc1c(Cl)cnn(-c2cccc(C)c2)c1=O	x	n	n	n	n	x
OCCN(Cc1ccccc1)Cc1nc(CC2CC2)no1	n	n	n	1.7µM	n	n
COc1ccc(S(=O)(=O)N2CCOC23CCN(S(=O)(=O)c2ccc(Cl)cc2)CC3)cc1	n	u	12µM	u	x	n
CCN1CCN(c2oc(-c3ccccc3C)nc2S(=O)(=O)c2ccccc2)CC1	u	n	u	9.3µM	x	n
O=C(Cn1cncn1)N/N=C/c1ccncc1	x	n	n	n	n	x
Oc1ccccc1/C=N/NC(=S)NCCc1ccccc1	n	11µM	u	u	n	u
C#CC[N+](C)(C)CCCCCCCC	x	n	3.7µM	u	n	x
Cc1sc(N)nc1-c1ccc(Oc2ccccc2)cc1	x	14µM	n	u	n	x
Cc1cc(-c2n[nH]c(=S)n2/N=C/c2ccccc2[N+](=O)[O-])n[nH]1	n	n	n	n	n	n
C=CCn1c(C)cc(C(=O)CSc2nnc(NC(C)C)s2)c1C	n	n	u	4.7µM	n	x
CC(CNC(=O)CCCn1c(=O)c2cccn2c2ccc(F)cc21)c1ccccc1 (stereo unspecified)	n	x	x	x	x	n
CCN(c1ccccc1)S(=O)(=O)c1cccc(C(=O)Nc2ccc(C)cn2)c1	x	u	8.28µM	9.28µM	n	x
C/C=C(/C)C(=O)Nc1cccc(C2=NOC3(C2)C[C@H](C(N)=O)N(C(=O)Cc2ccc([N+](=O)[O-])cc2)C3)c1 (stereo partly specified)	n	n	12µM	u	n	n
COc1ccc(N(CC(=O)NC2CCCC2)C(=O)Cn2nnc(-c3ccc(C)o3)n2)c(OC)c1	n	n	u	n	n	n
CCOCN(C(=O)CCl)c1c(C)cccc1CC	n	u	13.1µM	u	x	n
Cc1ccc(O)c(/C=N/NC(=O)C2=NNC(c3ccccc3)(c3ccccc3)C2)c1	x	n	2.9µM	u	n	x
Nc1nc(/C=C/c2ccc(F)cc2)nc(-c2ccccc2O)n1	n	n	n	n	n	n
O=S(=O)(c1ccc(Cl)cc1)c1cnc(-c2cccnc2)nc1-c1ccccc1	x	n	u	u	n	x
CCOC(=O)c1c(C)n(Cc2ccccc2)c2ccc(OCC(O)CN3C(=O)CNC3=O)cc12 (stereo unspecified)	n	8.9µM	u	x	n	n
Nc1nc(N)nc(-c2ccc(Oc3ccccc3)cc2)n1	n	n	x	n	n	n
Cc1ccc2c(CN3CC=C(c4ccccc4)CC3)cc(=O)oc2c1C	n	n	5.2µM	3.3µM	n	n
CC[C@H](C)[C@H]1O[C@]2(C=C[C@@H]1C)C[C@@H]1C[C@@H](C/C=C(\C)[C@@H](O[C@H]3C[C@H](OC)[C@@H](O[C@H]4C[C@H](OC)[C@@H](O)[C@H](C)O4)[C@H](C)O3)[C@@H](C)/C=C/C=C3\CO[C@@H]4[C@H](O)C(C)=C[C@@H](C(=O)O1)[C@]34O)O2	n	x	x	x	x	n
CCC(C)n1c(SCC(=O)/C(C#N)=C(\C)N)nc2ccccc2c1=O (stereo unspecified)	u	n	n	9.3µM	n	u
COc1ccc(NC(=O)CN(C)CCOc2ccc(Cl)cc2)cc1OC	n	u	x	n	n	n
Fc1ccc(NC(=S)NN=Cc2ccccc2Cl)cc1	n	n	x	x	x	n
SMILES	Vaccinia Venus	HCV inhibitor	Pf growth 48h	Pf growth 96h	NS1 inh	VACV mCherry inh
Cc1nn(-c2ccccn2)c2c1C(c1c(F)cccc1Cl)C1=C(N2)c2ccccc2C1=O (stereo unspecified)	x	n	10µM	9.3µM	n	x
Cc1cn(CC(=O)NCCc2ccccn2)c(=O)[nH]c1=O	n	2.8µM	x	x	x	n
Cc1[nH]nc2c1C(c1ccccn1)N(c1ccc(Br)cc1)C2=O (stereo unspecified)	x	n	n	x	n	x
O=S(=O)(NC1CCCCC1NCc1ccco1)c1ccccc1 (stereo unspecified)	n	n	n	n	n	n
Cc1n[nH]c(C)c1CCCCOc1ccc([N+](=O)[O-])cc1	x	u	n	n	n	x
CC(C)(C)C(=O)NNC(=O)COc1ccc2ccccc2c1Br	x	n	n	2.33µM	n	x
COc1ccccc1C(=O)NCCC(=O)NCC1CCCO1 (stereo unspecified)	x	n	n	n	x	x
CCC(=O)N1CCc2cc(S(=O)(=O)NC(C(=O)NCc3ccc(C)cc3)C(C)C)ccc21 (stereo unspecified)	x	n	n	n	n	x
COc1ccc(CN2Cc3cnnn3-c3ccccc3C2c2ccccc2)cc1 (stereo unspecified)	u	1.3µM	x	x	x	u
CCOC(=O)C1CCCCN1Cc1cccc(C(F)(F)F)c1 (stereo unspecified)	n	n	x	n	n	n
CCOC(=O)C1CCN(c2nc(N)c3c(N)nc(SCC(=O)O)cc3c2C#N)CC1	n	n	2.6µM	2.6µM	n	n
CC1(C)C2CC[C@@]1(C)C(=O)C2	n	x	x	x	x	n
CCCCn1c(N)c(C(=O)NCCN2CCOCC2)c2nc3ccccc3nc21	u	n	u	n	n	x
Cc1cccc(N(C(=O)c2csnn2)C(C(=O)NC(C)(C)C)c2ccncc2)c1 (stereo unspecified)	n	n	n	n	n	n
O=C(Cc1cccc(NC(=O)C2CCN(C(=O)C3CC3)CC2)c1)Nc1cccc(C(=O)N2CCOCC2)c1	n	n	x	x	x	n
CCCCCCn1c(CN2CCN(CCO)CC2)nc2c1c(=O)n(C)c(=O)n2C	n	n	u	n	n	n
Cc1cccc(-n2ncc3c2CCCC3NC(=O)Cc2c(C)noc2C)c1C (stereo unspecified)	x	8.9µM	u	n	n	x
CCOC(=O)c1c(C)n(C)c2ccc(OCC(O)CN3CCN(C)CC3)cc12 (stereo unspecified)	n	n	x	n	n	n
Cc1cc(C)n(-c2ccc([N+](=O)[O-])cc2-c2nn[nH]n2)n1	n	n	n	n	x	n
N#CC1c2ccccc2-n2nncc2CN1Cc1cc(Cl)cc(Cl)c1 (stereo unspecified)	n	5.6µM	x	x	x	n
COCC(C)n1c(C)cc(C(=O)CSc2nc3ccccc3c(=O)[nH]2)c1C (stereo unspecified)	x	u	u	u	n	x
CCCCOC(=O)c1ccc(S(N)(=O)=O)o1	n	n	n	u	n	n
Cc1ccc(NC2=C(C(=O)c3ccccc3)N(C)S(=O)(=O)c3ccccc32)cc1	n	11µM	9.3µM	12µM	u	u
O=C(NCCCn1ccnc1)c1cc(C2CC2)on1	n	n	n	10µM	n	n
CCC(C)C1O[C@]2(C=CC1C)CC1CC(C/C=C(\C)[C@H](OC3CC(OC)C(O[C@H]4CC(OC)[C@@H](O)C(C)O4)C(C)O3)[C@@H](C)/C=C/C=C3\COC4C(O)C(C)=C[C@H](C(=O)O1)[C@@]34O)O2 (stereo partly specified)	x	x	15µM	13µM	x	x
O=[N+]([O-])c1ccc(/C=N/n2c(CO)nc3ccccc32)s1	4µM	10µM	4.7µM	u	n	5µM
COc1ccc([C@@H]2CC=C(C(=O)O)[C@H](c3cccc(Cl)c3)N2S(=O)(=O)c2ccc(C)cc2)cc1OC	n	n	u	u	x	n
CCOc1cccc(N(C(=O)CCC(=O)Nc2cc(C)on2)C(C(=O)NC(C)(C)C)c2ccc(OC)cc2)c1 (stereo unspecified)	n	n	3.29µM	u	n	n

High-throughput results deposited in PubChem BioAssay by National Center for Advancing Translational Sciences (NCATS).
